Screening results from PubChem.
A selection: hits, their analogues and other compounds. The true share with any hit is near 27%.
CYP2C9 inh = blockers of cytochrome P450 2C9 activity – biochemical, luminescence, ADME assay, primary screen; P11712; CYP2C9 Supersomes, luciferin-H conversion; inhibition, % at 5 µM; 96,000 compounds, 20% hits; AID 777, 2007;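 active means blocking of liver enzyme CYP2C9 beyond about 50% at 5 µM, limit read from the data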
Target sequence (P11712 whole entry, looked up): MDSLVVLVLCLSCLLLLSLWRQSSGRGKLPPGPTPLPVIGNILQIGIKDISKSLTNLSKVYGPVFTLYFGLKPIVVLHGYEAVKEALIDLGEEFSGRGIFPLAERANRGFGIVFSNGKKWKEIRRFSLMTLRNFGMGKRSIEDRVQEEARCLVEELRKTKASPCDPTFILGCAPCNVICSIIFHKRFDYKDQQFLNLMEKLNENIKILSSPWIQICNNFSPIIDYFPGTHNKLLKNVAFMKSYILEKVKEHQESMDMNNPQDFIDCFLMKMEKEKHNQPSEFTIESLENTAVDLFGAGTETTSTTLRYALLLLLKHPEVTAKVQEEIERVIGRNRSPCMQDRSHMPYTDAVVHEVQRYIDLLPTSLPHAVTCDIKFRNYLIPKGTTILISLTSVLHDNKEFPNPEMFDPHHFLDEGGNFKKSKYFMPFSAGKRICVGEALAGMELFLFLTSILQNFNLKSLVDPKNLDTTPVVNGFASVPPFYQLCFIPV
sEH activator = soluble epoxide hydrolase activators, primary screen, biochemical, human sEH. Bifunctional epoxide hydrolase 2 (Homo sapiens), P34913. purified human sEH enzymatic activity, activator screen. activation, % at 2 µM. 91,000 compounds, 0.04% hits. AID 717, 2007; in the data active means activation above about 37%
CYP2C19 inh = blockers of cytochrome P450 2C19 activity – biochemical, luminescence, ADME assay, primary screen. 96,000 compounds, 21% hits. inhibition, % at 5 µM. P33261. AID 778, 2007. CYP2C19 Supersomes, luciferin-H EGE luminescence, 30 min;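 active means CYP2C19 inhibition above a set limit at 5 µM in the primary screen, cut at about 50% in these data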;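 further: plate controls were negative control wells for no effect and 2.5 mM tranylcypromine positive control for full effect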
CYP2C19 act = human CYP2C19 activators, primary screen, biochemical, luminescence. 96,000 tested, under 10 active. recombinant CYP2C19, luciferin-H EGE luminescence; active compounds read high; 0 = fully inhibited enzyme, 1 = untreated enzyme. Cytochrome P450 2C19 (Homo sapiens), P33261. activation factor at 5 µM;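 active means activation factor of at least 2 at 5 µM in the primary screen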;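 further: 0 = wells with 2.5 mM tranylcypromine and 1 = vehicle-only wells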
sEH inh = soluble epoxide hydrolase inhibitors, primary screen, biochemical, human sEH; Bifunctional epoxide hydrolase 2 (Homo sapiens), P34913; recombinant human sEH enzymatic activity assay; inhibition, % at 2 µM; 91,000 compounds, 0.34% hits; in the data active means inhibition above about 80%
CYP2C9 activ = human CYP2C9 activators, primary screen, biochemical, luminescence. AID 1024, 2008. activation factor at 5 µM. Cytochrome P450 2C9 (Homo sapiens), P11712. recombinant CYP2C9, luciferin-H conversion; active compounds read high; factor 1 = untreated enzyme, 0 = blocked. 96,000 compounds, 1.4% hits;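 active means activation factor of 2 or more for CYP2C9 at a 5 µM dose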;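 further: 0 = sulfaphenazole-blocked wells and 1 = vehicle-only wells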
An asterisk follows results filed as active; nt = no result given.

SMILES	CYP2C9 inh	sEH activator	CYP2C19 inh	CYP2C19 act	sEH inh	CYP2C9 activ
CCOC(=O)CSc1nc2ccc(N3CCOCC3)cc2c(=O)n1Cc1ccc2c(c1)OCO2	75*	nt	81*	0.2	nt	0.3
Cn1ccnc1SCC(=O)N(C1CCCCC1)C1CCCCC1	16	0	20	0.8	1	0.8
O=C(CSc1ncccn1)NCc1ccccc1Cl	-23	-23	75*	0.3	21	1.2
O=C(c1cnc2n(c1=O)CCS2)N1CCN(C(c2ccccc2)c2ccc(Cl)cc2)CC1 (stereo not given)	44	11	62*	0.4	-9	0.6
COc1ccc(OCC(O)CN(C2CCCCC2)C2CCCCC2)cc1 (stereo not given)	13	16	-4	1	-14	0.9
Cc1ccc(NS(=O)(=O)c2ccc(C)c(C(=O)N3CCN(C)CC3)c2)cc1	1	2	14	0.9	-3	1
Cc1ccc(C)c(OCCCCn2ccnc2)c1	93*	-3	98*	0	0	0.1
Cc1nn(Cc2ccc(Cl)c(Cl)c2)c(C)c1NC(=O)c1sc2ccccc2c1Cl	87*	-7	70*	0.3	9	0.1
COc1ccc(COC(=O)C2=C(C)NC(=O)NC2c2ccc(O)c(OC)c2)cc1 (stereo not given)	62*	nt	70*	0.3	nt	0.4
COC(=O)c1ccccc1NC(=O)CN1CCC(C(=O)c2ccc3c(c2)OCCO3)CC1	78*	-12	81*	0.2	10	0.2
COc1ccc(-c2nc(CC(=O)O)cs2)cc1	-4	8	-15	1.1	-5	1
CCn1c(C)[n+](CCOCC[n+]2c(C)n(CC)c3cc(Cl)c(Cl)cc32)c2cc(Cl)c(Cl)cc21	-8	16	-12	1.1	-18	1.1
COc1ccc(OC)c(-c2[nH]nc3c2C(c2ccco2)C(C#N)=C(N)O3)c1 (stereo not given)	39	6	80*	0.2	-6	0.6
CCn1c2ccccc2c2nc3cc(S(=O)(=O)N4CCOCC4)ccc3nc21	85*	3	22	0.8	-4	0.2
COc1cc(OC)c(C(=O)Nc2cccc(C(C)=O)c2)cc1OC	59*	5	33	0.7	-2	0.4
C=CCNc1nc(SC)nc2ccsc12	-129	-10	12	0.9	12	2.3*
COc1ccc(/C=c2/sc3n(c2=O)C(c2ccccc2OC)C2=C(N=3)c3ccccc3CC2)cc1O (stereo not given)	33	16	-1	1	-18	0.7
COc1ccccc1-n1cnnc1SCC(=O)Nc1nc(C)c(Cl)cc1Cl	21	-18	75*	0.3	21	0.8
CCn1c(SCC(=O)N2CCCC2)nc2ccccc2c1=O	31	nt	5	1	nt	0.7
COc1ccc(C(c2nnnn2Cc2ccccc2)N2CCN(c3nc4ccccc4s3)CC2)cc1OC (stereo not given)	nt	-1	nt	nt	3	nt
CCOc1ccc(N/C=C/C(=O)c2ccc(C)cc2)c([N+](=O)[O-])c1	-80	9	23	0.8	-10	1.8
Cc1cc(C(C)(C)C)cc(S(=O)(=O)Nc2cccc(C(=O)O)c2)c1C	-5	7	-8	1.1	-4	1.1
Cc1nn(-c2ccc(F)cc2)c2c1cc(C#N)c1nc3ccccc3n12	0	0	3	1	-1	1
O=C(CN1CCN(c2ncccn2)CC1)N(Cc1ccccc1)c1ccc(F)cc1	50*	16	61*	0.4	-18	0.5
Cc1ccccc1NC(=O)c1c(-c2ccccc2)noc1C	-2	-11	52*	0.5	12	1
SMILES	CYP2C9 inh	sEH activator	CYP2C19 inh	CYP2C19 act	sEH inh	CYP2C9 activ
COc1ccc(C(=O)c2ccc(N3CCN(C4CC(=O)NC4=O)CC3)cc2)cc1F (stereo not given)	-4	10	-1	1	-13	1
CC1(C)C(=O)OC(c2cccs2)C(C)(C)C1=O (stereo not given)	5	-8	71*	0.3	9	1
O=C(CNCCC1=CCCCC1)Nc1ccc(N2CCCCCC2)cc1	2	-49	0	1	48	1
O=C(Nc1ccccn1)c1ccc(COc2ccccc2Cl)o1	nt	6	nt	nt	-3	nt
CC(CC(=O)NCc1cccnc1)c1ccccc1 (stereo not given)	nt	-8	nt	nt	13	nt
CCOC(=O)Cc1csc(NC(=O)COc2ccc3ccccc3c2)n1	47	0	53*	0.5	-1	0.5
Cc1ccc2nc(C3CCN(C(=O)c4ccco4)CC3)[nH]c2c1	26	-11	6	0.9	12	0.7
O=C1CCSc2cccc3cccc(c23)N1	0	27	9	0.9	-29	1
O=C(CN(C1CCCCC1)S(=O)(=O)c1ccc(Cl)cc1)N1CCOCC1	27	1	3	1	-1	0.7
O=C(Nc1ccn(Cc2ccccc2F)n1)c1ccc(COc2cc(Cl)ccc2Cl)o1	91*	-6	61*	0.4	7	0.1
CCOc1cc(C)c(Cl)cc1S(=O)(=O)NCC1CCCO1 (stereo not given)	-25	-21	90*	0.1	25	1.2
NC(=O)CSc1ncc(-c2ccccc2)[nH]1	-17	6	-27	1.3	-4	1.2
CCOC1(OCC)N=C(N)C2(C#N)C(c3ccc(NC(C)=O)cc3)C12C#N (stereo not given)	88*	4	9	0.9	-4	0.1
CCCOC(=O)NC(CC)COC(=O)Nc1cc(C)ccc1C (stereo not given)	25	18	70*	0.3	-15	0.8
O=C1CC(c2ccccc2)CC(O)=C1C=NCCN1CCN(C(=O)Nc2ccccc2)CC1 (stereo not given)	12	-10	27	0.7	7	0.9
O=C1c2sc3nc4ccccc4n3c2C(=O)N1c1ccccc1Cl	60*	-5	-10	1.1	6	0.4
CC(C)c1ccc(NC(=O)C(c2ccccc2)N2CCOCC2)cc1 (stereo not given)	68*	9	55*	0.4	-5	0.3
CCOC(=O)N1CCC(NC(=O)C2CCCN(Cc3nc(-c4cccc(Cl)c4)oc3C)C2)CC1 (stereo not given)	54*	-22	67*	0.3	25	0.5
O=C1CNC(=O)/C1=C\N1CCN(C(c2ccccc2)c2ccccc2)CC1	10	nt	-2	1	nt	0.9
Cc1ccc(S(=O)(=O)CCc2nnc(NC(=O)C3CCCO3)s2)cc1 (stereo not given)	5	-5	19	0.8	6	0.9
O=C(COC(=O)c1ccc(Br)o1)Nc1cccc(S(=O)(=O)N2CCCCCC2)c1	92*	6	96*	0	-4	0.1
CC1(CC(=O)O)C(=O)N=C2C=CC=CN21 (stereo not given)	nt	6	nt	nt	-2	nt
